Dicer inh: blocks human Dicer maturation of pre-miR-21; Q9UPY3; cat-ELCCA pre-miR-21 Dicer processing, chemiluminescence; stronger effect = higher value; z-score at 25 µM; 47,000 tested, 6% active; AID 1347074; in the data active = z-score above about 3, passing the limit was not always enough;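 also: plate controls were vehicle for no effect and no enzyme for full effect; higher signal means more uncleaved substrate so more Dicer inhibition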
Target sequence (Q9UPY3 whole entry, looked up): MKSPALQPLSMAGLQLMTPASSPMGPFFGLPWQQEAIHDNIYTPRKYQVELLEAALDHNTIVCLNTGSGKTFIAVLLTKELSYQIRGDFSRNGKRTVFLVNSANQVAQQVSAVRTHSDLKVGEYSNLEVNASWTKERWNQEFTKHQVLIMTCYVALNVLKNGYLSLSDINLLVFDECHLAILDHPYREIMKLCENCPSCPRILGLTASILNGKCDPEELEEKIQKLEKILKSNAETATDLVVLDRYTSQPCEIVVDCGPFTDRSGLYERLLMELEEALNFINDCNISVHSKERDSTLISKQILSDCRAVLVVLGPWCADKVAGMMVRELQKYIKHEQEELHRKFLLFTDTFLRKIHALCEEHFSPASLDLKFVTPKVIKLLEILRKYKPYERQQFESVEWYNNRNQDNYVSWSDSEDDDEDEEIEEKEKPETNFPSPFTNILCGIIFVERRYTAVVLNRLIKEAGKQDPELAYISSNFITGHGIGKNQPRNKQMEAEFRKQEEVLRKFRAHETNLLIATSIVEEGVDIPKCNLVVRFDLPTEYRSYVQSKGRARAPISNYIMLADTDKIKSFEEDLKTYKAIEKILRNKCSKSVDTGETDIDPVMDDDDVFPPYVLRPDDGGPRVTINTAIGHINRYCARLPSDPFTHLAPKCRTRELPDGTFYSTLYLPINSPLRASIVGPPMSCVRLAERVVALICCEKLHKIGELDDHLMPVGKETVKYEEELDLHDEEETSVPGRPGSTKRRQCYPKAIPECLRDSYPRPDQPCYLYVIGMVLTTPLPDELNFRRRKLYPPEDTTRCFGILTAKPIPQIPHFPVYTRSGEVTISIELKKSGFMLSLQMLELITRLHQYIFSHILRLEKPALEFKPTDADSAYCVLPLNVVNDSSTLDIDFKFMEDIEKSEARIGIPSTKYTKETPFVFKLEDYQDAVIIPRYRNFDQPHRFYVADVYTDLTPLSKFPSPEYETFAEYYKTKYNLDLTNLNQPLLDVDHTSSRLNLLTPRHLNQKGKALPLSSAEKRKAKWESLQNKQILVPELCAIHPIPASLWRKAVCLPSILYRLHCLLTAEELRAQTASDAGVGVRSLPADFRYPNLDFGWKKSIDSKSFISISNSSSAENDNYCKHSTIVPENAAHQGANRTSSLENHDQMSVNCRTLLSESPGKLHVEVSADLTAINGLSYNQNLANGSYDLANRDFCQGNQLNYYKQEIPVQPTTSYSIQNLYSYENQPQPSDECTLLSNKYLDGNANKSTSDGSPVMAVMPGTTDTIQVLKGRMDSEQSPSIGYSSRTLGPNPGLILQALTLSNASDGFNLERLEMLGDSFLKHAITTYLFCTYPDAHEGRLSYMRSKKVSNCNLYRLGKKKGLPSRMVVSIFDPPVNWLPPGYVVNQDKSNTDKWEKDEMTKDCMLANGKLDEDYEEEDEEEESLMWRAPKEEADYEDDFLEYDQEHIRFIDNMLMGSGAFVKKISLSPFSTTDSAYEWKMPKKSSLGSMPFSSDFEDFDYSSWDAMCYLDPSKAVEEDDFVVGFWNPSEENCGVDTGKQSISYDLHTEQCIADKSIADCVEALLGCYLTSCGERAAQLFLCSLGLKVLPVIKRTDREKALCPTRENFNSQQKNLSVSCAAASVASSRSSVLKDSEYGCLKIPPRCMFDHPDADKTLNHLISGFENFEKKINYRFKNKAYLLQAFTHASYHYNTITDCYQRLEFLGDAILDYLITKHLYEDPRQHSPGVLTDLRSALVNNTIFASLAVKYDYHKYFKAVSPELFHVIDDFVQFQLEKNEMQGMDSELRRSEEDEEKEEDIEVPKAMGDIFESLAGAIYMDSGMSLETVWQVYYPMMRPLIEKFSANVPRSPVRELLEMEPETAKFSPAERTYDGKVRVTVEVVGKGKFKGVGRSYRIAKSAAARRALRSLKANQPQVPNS
Numbers without * were called inactive. The entries come from a sample that favours hits as a whole.

`Cc1ccc(-c2cc3nccc(-c4cc(C)ccc4O)n3n2)cc1` gave Dicer inh -2.
`COc1cc(CN2CCN(Cc3ccc4c(c3)OCO4)CC2)cc(OC)c1` gave Dicer inh -0.86.
For Cc1cccc(NC(=S)NNC(=O)NNC(=S)Nc2cccc(C)c2)c1 the results were Dicer inh 1.6.
`Cc1[nH]c2ccccc2c1C(=O)CN1CCN(Cc2ccc3c(c2)OCO3)CC1` gave Dicer inh 3.3*.
For CN(C)CCCN1C(=O)C(=O)/C(=C(\O)c2ccccc2)C12C(=O)N(C)c1ccccc12 (stereo unspecified) the results were Dicer inh 1.8.
For O=S(=O)(CCc1nc2ccccc2[nH]1)CCc1nc2ccccc2[nH]1 the results were Dicer inh 0.33.
For CSc1cccc(NC(=O)c2sc3nc(C)cc(C)c3c2N)c1 the results were Dicer inh -0.06.
`C/C(Nc1ccccc1F)=C1/CCOC1=O` gave Dicer inh 0.1.
Screening Nc1ccc(-c2nc3ccc(N)cc3s2)cc1 returned Dicer inh 2.3.
Nc1cccc(-c2nc3cc4sc(-c5cccc(N)c5)nc4cc3s2)c1 was read as Dicer inh 0.71.
`Cc1c(CCN2CCOCC2)c(N2CCOCC2)n2c(nc3ccccc32)c1C#N` gave Dicer inh -0.55.
`COc1ccccc1C1C(C#N)=C2N=C(N)c3ccccc3N2C2=C1C(=O)CCC2` (stereo unspecified) gave Dicer inh -1.
For Cc1ccc2ncnc(Oc3ncccc3N)c2c1 the results were Dicer inh 1.2.
`NC(=O)C1CCN(CN2C(=O)c3ccccc3C2=O)CC1` gave Dicer inh -0.15.
`Fc1ccc(/C=N/Nc2nnc3c(n2)[nH]c2ccccc23)cc1` gave Dicer inh -0.21.
COc1cccc(/C=N/NC(=S)NCCc2ccccc2)c1OC was read as Dicer inh -1.4.
Cc1nc(N2C(=O)c3oc4ccccc4c(=O)c3C2c2ccc(C(C)C)cc2)sc1C (stereo unspecified) was read as Dicer inh 0.75.
`O=C(NNC(=O)c1cc2ncc(C(F)(F)F)cc2s1)c1ccno1` gave Dicer inh -0.3.
Nc1nc(-c2ccc3c(c2)CCCC3)cc(C(F)(F)F)n1 was read as Dicer inh -1.3.
For Cc1c(CCC(C)C)c(-n2ccnc2)n2c(nc3ccccc32)c1C#N the results were Dicer inh 3.5*.
For CCOC(=O)c1cc(=O)c2c(O)cccc2o1 the results were Dicer inh -0.64.
For O=S(=O)(c1ccc(F)cc1)N(Cc1ccccc1)c1ccccn1 the results were Dicer inh 2.8.
O=C1OC(c2cccnc2Oc2ccc(Cl)cc2)=N/C1=C\c1ccc(C(F)(F)F)cc1 was read as Dicer inh 0.22.
Screening O=C(CSc1n[nH]c(-c2ccco2)n1)c1ccc(O)cc1O returned Dicer inh 10*.
`CCOc1ccc(/C(O)=C2/C(=O)C(=O)N(CCCOC)C23C(=O)N(C)c2ccccc23)cc1` (stereo unspecified) gave Dicer inh 2.5.
CC1=C(C(=O)OC2CCCC2)C(c2coc3ccc(Cl)cc3c2=O)C2=C(CCCC2=O)N1 (stereo unspecified) was read as Dicer inh 0.44.
`CCOC(=O)c1cnc(Nc2ccc(OC)c(Cl)c2)nc1C(F)(F)F` gave Dicer inh -0.32.
For Cc1ccc(CSc2nc(C(=O)C(F)(F)F)c3ccccn23)cc1 the results were Dicer inh 1.3.
`COCC(C)NC(=O)c1cc2c(C)cc(C)cc2[nH]1` (stereo unspecified) gave Dicer inh -2.8.
O=C1/C(=C\c2ccccc2)SC(=S)N1c1cccc(Br)c1 was read as Dicer inh 4*.
Screening C=CCOc1ccc(/C=N/Nc2nc3c(c(=O)n(C)c(=O)n3C)n2C)cc1 returned Dicer inh -3.
For Cc1ccc(C2CC(=O)c3c(S(C)=O)sc(C#N)c3C2)cc1 (stereo unspecified) the results were Dicer inh 3.6*.
Cc1ccc(C(=O)CSc2nnc(-c3ccc4ccccc4c3)n2C)cc1 was read as Dicer inh -0.36.
Cc1ccc(OCc2nc(-c3cccnc3)no2)c(Br)c1 was read as Dicer inh 0.49.
Cc1csc(C(=O)Nc2cccc(C(F)(F)F)c2)c1 was read as Dicer inh -0.13.
`Cc1ccc2c(c1)C(C)(c1ccccc1)CC(C)(C)N2C(=O)CSc1nncn1C` (stereo unspecified) gave Dicer inh 5.6*.
For O=C1CC(C(=O)Nc2ccc(Br)cc2)n2c(nc3ccccc32)N1 (stereo unspecified) the results were Dicer inh 5.1*.
For CCCOC(=O)C1=C(C)NC2=C(C(=O)CC(c3ccccc3)C2)C1c1cc2c(cc1Cl)OCO2 (stereo unspecified) the results were Dicer inh 2.7.
`COC(=O)C1C(=O)NC(SCC(N)=O)=C(C#N)C1c1ccc(Cl)cc1` (stereo unspecified) gave Dicer inh 0.52.
Screening COc1ccccc1-c1nc2ccccc2c(=O)o1 returned Dicer inh -1.8.
Screening O=c1nc(SCc2ccccc2Cl)nc(-c2ccc(Cl)cc2)[nH]1 returned Dicer inh 0.58.
O=C(NNC(=O)c1ccc(Oc2ccc(Cl)cc2)nc1)c1ccc(Cl)cc1 was read as Dicer inh -0.55.
`Cc1cc(=O)oc2cc(O)ccc12` gave Dicer inh 0.16.
For COc1ccc(/C(O)=C2\C(=O)C(=O)N(CCCN(C)C)C2c2ccccc2)cc1 (stereo unspecified) the results were Dicer inh 1.4.
For CC(C)(C)c1ccc(OCC(=O)NN)c(C(C)(C)C)c1 the results were Dicer inh 0.87.
`O=c1cc(O)c2c(Cl)cc(Cl)cc2[nH]1` gave Dicer inh 1.1.
`CC(=O)Nc1ccc(C(C)C)cc1Br` gave Dicer inh -0.07.
O=C(NCc1ccc(C(F)(F)F)cc1)c1cc2ccc3ccccc3c2s1 was read as Dicer inh 2.8.
CN=C1SC(CC(=O)O)C(=O)N1C (stereo unspecified) was read as Dicer inh 20*.
`Cc1ccc(CN2C(=O)C(O)(CC(=O)c3ccc(C)o3)c3cc(Cl)ccc32)cc1` (stereo unspecified) gave Dicer inh 3.7*.
For O=C(O)Cc1ccc2c(c1)OCCO2 the results were Dicer inh -1.1.
`Fc1ccc(OCc2nnc3n2N=C(c2ccc(Br)cc2)CS3)cc1` gave Dicer inh -1.
Screening CCOC(=O)c1c(C)csc1NC(=O)CC(=O)Nc1scc(C)c1C(=O)OCC returned Dicer inh -1.2.
For COc1cc2ncnc(NCCCn3ccnc3)c2cc1OC the results were Dicer inh 1.9.
`CCOC(=O)/C(N=Nc1ccc(C)cc1C)=C(\C)O` gave Dicer inh 2.3.
`Cc1nc2ccc(F)cc2c2c1CCN2c1ccccc1` gave Dicer inh -1.5.
Screening C#CC1(NS(=O)(=O)c2ccc(Sc3ccc(Cl)cc3)c([N+](=O)[O-])c2)CCCCC1 returned Dicer inh 0.
For O=C(ON=C1CC2CCCC(C1)N2Cc1ccccc1)c1ccc(F)cc1 the results were Dicer inh 3.1*.
Screening CCCc1cnc(N2CCN(S(C)(=O)=O)CC2)nc1 returned Dicer inh 3.5*.
O=S(=O)(NC1CCN(Cc2ccccc2)CC1)c1cccc(C(F)(F)F)c1 was read as Dicer inh 3*.
CN(C)c1ccc(/C=C(\C#N)c2ccc([N+](=O)[O-])cc2)cc1[N+](=O)[O-] was read as Dicer inh -0.29.
For Cn1nc(NC(=O)CC(C)(C)CC(=O)O)c2c(F)cccc21 the results were Dicer inh -0.1.
Screening O=C1NC(c2ccccc2)=N/C1=C/c1ccccc1 returned Dicer inh -0.81.
For N/C(=N\S(=O)(=O)c1ccc(Cl)cc1)N1CCSCC1 the results were Dicer inh 3.6*.
Screening COC(=O)c1sc(C(C)(C)C)cc1NS(=O)(=O)c1ccc(OC)cc1 returned Dicer inh -0.67.

Compound activity (PubChem BioAssay)
